Source: PubChem BioAssay AID591 (National Center for Advancing Translational Sciences (NCATS), 2007)
In all, about 59,000 compounds went through this assay and about 60 (0.1%) were called active. No rule for the calls is given here. Only a selection was taken, and actives are over-represented in it overall.

experiment: qHTS Assay for Spectroscopic Profiling in A488 Spectral Region; conditions: compound autofluorescence; max dye equivalency: Compound Type: qHTS ECL - SigmaAldrich, active compounds read high unless noted; outcome: dye equivalency, Compound Type: qHTS ECL - MLSMR unless noted
Source text: NIH Molecular Libraries Screening Centers Network [MLSCN]
NIH Chemical Genomics Center [NCGC]
Occasionally, the artifactual effect may originate from the compounds own spectral or other biophysical properties which generally tend to track its assay concentration. Pre-screening/profiling the library with respect to the compounds spectral properties should help one exclude false positives early on. While the most informative fluorescent profiling data set is obtained by performing a full excitation and emission scan of each well by using a monochromator-based plate reader, such an approach is practical only on a very limited scale as scanning each well requires long time. An alternative approach, applied here, is to perform plate reader scans using selected excitation and emission wavelength pairs to generate a multidimensional relational database that correlates compound concentration and the respective relative fluorescence intensity at a given wavelength set. A standard curve of Alexa 488 (A488) present on each plate as six-point concentration series, was used to compute a normalized fluorescence response, termed dye-equivalent concentration, for each compound at each concentration.
NCGC Assay Protocol Summary:
100 mM Tris buffer, pH 8.0
The wells in columns 1 through 4 of a Kalypsys polypropylene 1536-well compound plate were filled with standard solutions of fluorophore corresponding to the spectral region of interest. Solutions of A488 were placed in the following wells: Y1, Z1: 3 mM, Y2, Z2: 300 uM, Y3, Z3: 30 uM, Y4, Z4: zero (DMSO), AA1, AB1: 3 uM, AA2, AB2: 900 nM, AA3, AB3: 300 nM, AA4, AB4: zero (DMSO).
Six uL of buffer were dispensed to 1536-well Greiner black plates. Compounds and dye standards (23 nL) were transferred via Kalypsys PinTool. The plates were incubated for 15 min at room temperature, and then read on ViewLux (Perkin-Elmer) High-throughput CCD imager using 480 nm and 540 nm excitation and emission filter set.
Keywords: NIH Roadmap, MLSCN, MLI, MLSMR, qHTS, NCGC, A488, A-488, Fluorescent Profiling.

outcome, inactive:
CC[C@@H]1Cc2cc(O)ccc2C2=C1c1ccc(O)cc1C[C@H]2CC inactive [dye equivalency, Compound Type: qHTS ECL - SigmaAldrich]
COc1ccc(C(=O)N2CCC[C@@]3(CCN(C(=O)NC(C)C)C3)C2)cc1 inactive [dye equivalency, Compound Type: qHTS ECL - Pharmacopeia]
Cn1c(=S)c2[nH]c(SCCCc3ccccc3)nc2n(C)c1=O inactive [dye equivalency, Compound Type: qHTS ECL - NCI]
COc1ccccc1CNc1ncncc1-c1cccc(NS(C)(=O)=O)c1 inactive [dye equivalency, Compound Type: qHTS ECL - Pharmacopeia]
N#Cc1cccc(-c2nc3cnc(N4CCNCC4)nc3n(C3CC3)c2=O)c1 inactive [dye equivalency, Compound Type: qHTS ECL - Pharmacopeia]
CN(C)c1ncc2nc(-c3ccc(F)cc3)c(=O)n(Cc3ccc(F)cc3)c2n1 inactive [dye equivalency, Compound Type: qHTS ECL - Pharmacopeia]
CC1CN(C2CCN(C(=O)COc3ccccc3)CC2)CC(C)O1 (centres undefined)
Brc1ccc(Nc2c3c(nc4ncnn24)CCC3)cc1
COc1ccc(CCN2C(=O)c3[nH]nc(-c4ccccc4O)c3C2c2ccc(C)cc2)cc1OC (centres undefined) inactive [dye equivalency, Compound Type: qHTS ECL - DPISMR]
c1csc(CN2CCN(Cc3cccs3)C2c2cccs2)c1
O=C(CSc1nnc(-c2ccncc2)n1C1CCCCC1)Nc1ccccc1
CCCOc1ccccc1C(=O)NCCCC(=O)O
COc1ccc(C2/C(=C(/O)c3ccc(OC(C)C)cc3)C(=O)C(=O)N2CCCN2CCOCC2)cc1 (centres undefined)
O=c1c(-c2cc(F)cc(F)c2)nc2cnc(Oc3ccccc3)nc2n1C[C@H]1CCCO1 inactive [dye equivalency, Compound Type: qHTS ECL - Pharmacopeia]
O=C(Cn1c(-c2ccccn2)nc2ccccc21)NCCN1CCOCC1 inactive [dye equivalency, Compound Type: qHTS ECL - DPISMR]
CCON=C1C(C)(C)C(C)(C)C(C)(C)C1(C)C inactive [dye equivalency, Compound Type: qHTS ECL - NCI]
Cc1cccc(N)c1SC1CCCCC1O (centres undefined)
Cc1nc2cnc(Oc3cccc(Cl)c3)nc2n(C2CC2)c1=O inactive [dye equivalency, Compound Type: qHTS ECL - Pharmacopeia]
Cn1cccc1C(=O)N1CCC2(CC1)CN(c1cccc(-c3ccccc3)c1)C2 inactive [dye equivalency, Compound Type: qHTS ECL - Pharmacopeia]
